Results on one molecule are retold here after PubChem BioAssay (NCATS).

Assay [1] concerns the target Thyroid hormone receptor beta (Homo sapiens) (UniProt P10828). As to the kind of experiment: qHTS assay for small molecule agonists of thyroid hormone receptor beta signaling (AID 588545; calls by dose curve). In a few lines:
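HEK 293 TR-UAS-bla; agonist mode; 18 hrs, 37 C; CCF4, ex 405/em 460 and 530 nm; norm. T3 10 nM = 100%, DMSO = 0%; Hill fit → EC50, efficacy.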

The nature of assay [2]: qHTS assay for small molecule antagonists of retinoid X receptor alpha signaling (AID 588546; active = well fitted inhibition curve with a large enough effect in the signal ratio, with a control signal flat, not every such curve was filed as active; the % refers to the signal ratio;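 note: cells stimulated with 9-cis-retinoic acid as agonist; % is set by controls: 0 for no effect and ±100 for the full control effect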). Conditions: HEK293T RXRa-UAS-bla, beta-lactamase ratio, antagonist mode; measured here: W530 green channel, cytotoxicity proxy. In a few lines:
(§1)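 Beta-lactamase reporter inhibition, read as CCF4 fluorescence ratio (ex 405, em 460/530 nm) after 2 h at RT. HEK293T UAS-bla cells, 2500/well, were stimulated with 9-cis-RA at 500 or 100 nM final alongside test compound for 18 h at 37 C.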

Assay [3] deals with Retinoic acid receptor RXR-alpha (Homo sapiens) (UniProt P19793). The assay is described as above. Conditions: HEK293T RXRa-UAS-bla, beta-lactamase ratio, antagonist mode. In a few lines:
as §1

For assay [4], the target named is Thyroid hormone receptor beta (Homo sapiens) (UniProt P10828). As to the kind of experiment: qHTS assay for small molecule antagonists of thyroid hormone receptor beta signaling (AID 588547; active = well fitted inhibition curve with a large enough effect in the signal ratio, with a control signal flat, not every such curve was filed as active; the % refers to the signal ratio;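 note: cells stimulated with 0.4 nM T3 agonist during compound exposure; % is set by controls: 0 for no effect and ±100 for the full control effect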). Particulars: TR-UAS-bla HEK293, beta-lactamase ratio, antagonist mode, 18 h. In short, it runs like this: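 TR-UAS-bla GripTite HEK293 cells in 2% charcoal/dextran FBS medium; compounds 0.59 nM to 92 uM with T3 at 0.4nM final, 18 h at 37 C. Beta-lactamase read by CCF4 fluorescence (460/530 nm); Hill fits gave IC50 and efficacy.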
Chain of Thyroid hormone receptor beta (Homo sapiens) (P10828 whole entry, looked up): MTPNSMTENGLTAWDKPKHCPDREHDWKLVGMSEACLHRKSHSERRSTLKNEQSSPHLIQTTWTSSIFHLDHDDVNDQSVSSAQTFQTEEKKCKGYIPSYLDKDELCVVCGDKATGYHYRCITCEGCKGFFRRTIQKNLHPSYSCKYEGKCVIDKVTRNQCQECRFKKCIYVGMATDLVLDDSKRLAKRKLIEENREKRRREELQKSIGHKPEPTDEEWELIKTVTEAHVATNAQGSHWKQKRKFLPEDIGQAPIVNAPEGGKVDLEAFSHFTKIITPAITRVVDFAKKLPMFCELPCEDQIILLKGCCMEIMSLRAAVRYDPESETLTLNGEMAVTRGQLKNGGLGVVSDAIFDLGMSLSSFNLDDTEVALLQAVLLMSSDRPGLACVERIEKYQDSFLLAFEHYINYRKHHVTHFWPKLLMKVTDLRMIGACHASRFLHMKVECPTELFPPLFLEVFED

In assay [5] the target is Voltage-gated inwardly rectifying potassium channel KCNH2 (Homo sapiens) (UniProt Q12809). As to the kind of experiment: qHTS Assay for Small Molecule Inhibitors of the Human hERG Channel Activity (AID 588834).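 Note: top concentration of the series differs between compounds; % is set by controls: 0 for no effect and ±100 for the full control effect; lower thallium flux fluorescence means stronger hERG block; nearly all actives have a fitted effect of over 50% in size.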 In a few lines: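 hERG block measured as reduced thallium-dye (FluxOR) fluorescence after stimulation buffer addition, read over 2 min. Cells were hERG-BacMam-transduced U2OS exposed to compound ~10 min […]; concentration-response fitted with Hill equation for AC50.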
Chain of Voltage-gated inwardly rectifying potassium channel KCNH2 (Homo sapiens) (Q12809 whole entry, looked up): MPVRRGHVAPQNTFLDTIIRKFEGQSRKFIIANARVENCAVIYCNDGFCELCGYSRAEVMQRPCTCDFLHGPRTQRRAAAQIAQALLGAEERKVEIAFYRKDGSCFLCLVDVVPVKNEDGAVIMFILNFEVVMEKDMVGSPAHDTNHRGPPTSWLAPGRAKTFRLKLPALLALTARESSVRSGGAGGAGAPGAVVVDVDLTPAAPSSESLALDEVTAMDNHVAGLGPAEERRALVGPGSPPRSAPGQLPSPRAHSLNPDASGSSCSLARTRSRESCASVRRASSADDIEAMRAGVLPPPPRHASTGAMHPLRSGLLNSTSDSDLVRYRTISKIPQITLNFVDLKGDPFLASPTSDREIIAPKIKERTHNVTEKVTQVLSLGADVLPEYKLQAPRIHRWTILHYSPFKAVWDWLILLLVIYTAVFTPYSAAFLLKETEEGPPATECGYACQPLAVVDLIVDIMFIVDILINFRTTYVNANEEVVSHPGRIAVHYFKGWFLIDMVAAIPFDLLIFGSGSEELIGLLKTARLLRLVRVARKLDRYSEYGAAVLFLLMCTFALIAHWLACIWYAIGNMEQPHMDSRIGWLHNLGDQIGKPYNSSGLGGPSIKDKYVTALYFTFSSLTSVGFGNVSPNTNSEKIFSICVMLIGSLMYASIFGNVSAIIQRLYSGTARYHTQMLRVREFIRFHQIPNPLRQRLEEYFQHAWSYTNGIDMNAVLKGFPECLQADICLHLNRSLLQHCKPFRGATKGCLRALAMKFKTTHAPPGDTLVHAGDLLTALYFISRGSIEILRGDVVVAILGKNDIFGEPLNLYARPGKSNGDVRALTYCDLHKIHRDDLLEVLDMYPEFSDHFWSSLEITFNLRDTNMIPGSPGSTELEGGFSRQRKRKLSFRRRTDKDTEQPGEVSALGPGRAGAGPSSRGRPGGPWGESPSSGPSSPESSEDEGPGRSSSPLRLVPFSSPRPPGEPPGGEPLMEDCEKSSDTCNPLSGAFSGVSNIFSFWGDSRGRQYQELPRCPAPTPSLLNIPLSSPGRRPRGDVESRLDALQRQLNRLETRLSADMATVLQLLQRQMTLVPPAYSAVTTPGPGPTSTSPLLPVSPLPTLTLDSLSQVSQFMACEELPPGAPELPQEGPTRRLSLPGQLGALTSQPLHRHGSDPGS

For assay [6], the target named is Luciferin 4-monooxygenase (Photinus pyralis) (UniProt P08659). As to the kind of experiment: Biochemical firefly luciferase enzyme assay for NPC (AID 624030).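 Note: purified P. pyralis luciferase at 10 nM with luciferin and ATP substrate; 0% = DMSO and -100% = full luciferase inhibition by PTC124 control; nearly all actives have a fitted effect of over 70% in size.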 In a few lines: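 Purified P. pyralis luciferase at 10 nM in 50 mM Tris Acetate (final), luminescence read within 5 minutes of enzyme addition to compounds. Activity normalised to PTC124 versus DMSO; concentration-response curves classed by r2, magnitude and activity.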
Chain of Luciferin 4-monooxygenase (Photinus pyralis) (P08659 whole entry, looked up): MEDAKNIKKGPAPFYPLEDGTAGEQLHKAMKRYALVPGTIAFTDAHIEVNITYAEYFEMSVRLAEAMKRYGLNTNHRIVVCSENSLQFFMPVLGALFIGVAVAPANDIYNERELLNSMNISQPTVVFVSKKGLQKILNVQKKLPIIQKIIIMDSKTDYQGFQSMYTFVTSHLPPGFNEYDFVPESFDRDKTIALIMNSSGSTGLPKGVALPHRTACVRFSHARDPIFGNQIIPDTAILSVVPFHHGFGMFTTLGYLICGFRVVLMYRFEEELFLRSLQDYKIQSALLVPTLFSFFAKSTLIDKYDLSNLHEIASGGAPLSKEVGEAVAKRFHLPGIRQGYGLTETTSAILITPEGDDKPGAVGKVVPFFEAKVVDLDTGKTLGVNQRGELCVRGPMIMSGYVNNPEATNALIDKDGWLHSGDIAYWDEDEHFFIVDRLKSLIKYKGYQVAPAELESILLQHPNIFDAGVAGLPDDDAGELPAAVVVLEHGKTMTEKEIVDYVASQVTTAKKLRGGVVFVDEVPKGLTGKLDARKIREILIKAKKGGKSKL

Assay [7] can be described thus: qHTS assay for small molecule agonists of the antioxidant response element (ARE) signaling pathway (AID 651741; active = well fitted activation curve with a large enough effect in the signal ratio; the % refers to the signal ratio; note: % of control where 0% means no effect). In short, it runs like this:
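Stably integrated ARE-beta-lactamase reporter HepG2 cells; 16 h compound incubation, 37 C; LiveBLAzer FRET substrate 2 h at room temperature; fluorescence intensity.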

Assay [8] can be described thus: qHTS assay for small molecule activators of the p53 signaling pathway (AID 651743; active = well fitted activation curve with a large enough effect in the signal ratio, not every such curve was filed as active; the % refers to the signal ratio; note: % of control where 0% means no effect). Conditions: HCT-116 p53RE-bla, beta-lactamase FRET ratio, 16 h; activation: stronger effect = higher value. In a few lines:
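Following 16 hours of compound exposure at 37 C, HCT-116 cells bearing the p53RE-bla reporter were loaded with LiveBLAzer B/G FRET substrate for 2 hours at room temperature and fluorescence intensity was recorded.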

The nature of assay [9]: qHTS assay for small molecule activators of the nuclear factor-kappa B (NF-kB) signaling pathway (AID 651749; active = well fitted activation curve with a large enough effect in the signal ratio; the % refers to the signal ratio; note: % of control where 0% means no effect). Conditions: NF-kB-bla ME-180 cells, beta-lactamase FRET ratio, 16 h; activation: stronger effect = higher value. In short, it runs like this:
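In this qHTS format, compounds acting as activators increase NF-kB-driven beta-lactamase in ME-180 cells, measured as disrupted FRET after 16 hr exposure at 37C and 5% CO2.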

The target in assay [10] is Peroxisome proliferator-activated receptor alpha (Homo sapiens) (UniProt Q07869). Kind of assay: qHTS assay for small molecule agonists of the peroxisome proliferator-activated receptor alpha (PPARalpha) signaling pathway (AID 651778). Note: % of control where 0% means no effect. Particulars: PathHunter PPARalpha complementation, chemiluminescence, 6 h; stronger effect = higher value. In short, it runs like this: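 Enzyme-fragment complementation assay in which ligand-bound PPARalpha translocates and forms an active enzyme that generates chemiluminescence. Cells were plated overnight, exposed to compound for 6 hr at 37 C, and then given detection reagent for 60 min at room temperature.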
Chain of Peroxisome proliferator-activated receptor alpha (Homo sapiens) (Q07869 whole entry, looked up, the tested form may be a part): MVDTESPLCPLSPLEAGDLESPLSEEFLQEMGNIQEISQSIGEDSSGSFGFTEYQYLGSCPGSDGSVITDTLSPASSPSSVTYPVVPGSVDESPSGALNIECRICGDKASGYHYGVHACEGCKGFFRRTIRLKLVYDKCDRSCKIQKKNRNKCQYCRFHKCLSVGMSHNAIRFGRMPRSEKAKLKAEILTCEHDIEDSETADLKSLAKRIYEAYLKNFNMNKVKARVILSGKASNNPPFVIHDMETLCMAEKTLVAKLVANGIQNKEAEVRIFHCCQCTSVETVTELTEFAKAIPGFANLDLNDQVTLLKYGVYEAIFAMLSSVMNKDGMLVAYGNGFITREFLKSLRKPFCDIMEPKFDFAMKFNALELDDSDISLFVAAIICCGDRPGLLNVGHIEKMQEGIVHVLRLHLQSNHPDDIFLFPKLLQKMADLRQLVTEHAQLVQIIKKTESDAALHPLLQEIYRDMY

A short description of assay [11]: qHTS assay for small molecule agonists of the antioxidant response element (ARE) signaling pathway measured by Nrf2-dependant transcriptional activity (AID 720636; active = well fitted curve in the direction sought with a large enough effect in the repeat runs; an effect the other way counts as inactive or inconclusive;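 note: HepG2 cells with an ARE-driven luciferase reporter; % of control where 0% means no effect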). In short, it runs like this:
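We exposed ARE-luc HepG2 cells, seeded in assay medium with 1% dialyzed FBS and allowed 6 hr to adhere, to test compounds overnight (16 hr, 37 C) before measuring luciferase with ONE-Glo.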

Assay [12] in a line: qHTS assay for small molecule antagonists of the retinoid-related orphan receptor gamma (ROR-gamma) signaling pathway - cell viability counter screen (AID 720652; active = well fitted curve in the direction sought with a large enough effect in the repeat runs; an effect the other way counts as inactive or inconclusive;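 note: CHO reporter cells with doxycycline-induced ROR-gamma expression; compound exposure lasted 16 hr before ATP read; % is set by controls: 0 for no effect and ±100 for the full control effect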). In short, it runs like this:
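Cytotoxicity counter screen: intracellular ATP (CellTiter-Glo luminescence) measured in the doxycycline-induced CHO RORE-luciferase reporter line after 16 hr compound exposure at 37 C, 5% CO2.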

Assay [13] can be described thus: qHTS Assay for Identifying Gametocytocidal Compounds (AID 743244).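 Note: % is set by controls: 0 for no effect and ±100 for the full control effect; actives lower the fluorescent signal which means gametocytes are killed.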 Particulars: P. falciparum 3D7 stage III-V gametocytes, alamarBlue, 72 h; max response: stronger effect = lower value. In a few lines:
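Stage III–V gametocytes of P. falciparum 3D7 were seeded at 20,000 cells/well onto pre-dispensed compounds. After 72 h, 37 °C, 5% CO2, alamarBlue was added for another 24 h.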

Assay [14] can be described thus: qHTS assay for cell viability of HEK293 cells (AID 743288). Note: % is set by controls: 0 for no effect and ±100 for the full control effect; nearly all actives have a fitted effect of over 50% in size. Conditions: ATP luminescence (CellTiter-Glo), 18 h; max response: stronger effect = lower value. In short, it runs like this: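 Readout is luciferase-coupled ATP content (CellTiter-Glo luminescence, 30 min room temperature) as a measure of metabolically competent cells. Parental HEK293 cells were plated 5 h or more before compound addition, then treated 18 h at 37 C.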

A short description of assay [15]: qHTS assay for cell viability of the p53RE-bla HCT-116 cell line (AID 743292). Note: % is set by controls: 0 for no effect and ±100 for the full control effect; nearly all actives have a fitted effect of over 55% in size. In short, it runs like this: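 In this qHTS counter-screen, metabolically competent p53RE-bla HCT-116 cells were counted via their ATP content. Compounds were applied for 16 h at 37 C and luciferase-coupled luminescence was measured.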
A short description of assay [16]: P-glycoprotein substrates identified in KB-8-5-11 adenocarcinoma cell line, qHTS therapeutic library screen (AID 1346987). Note: % is set by controls: 0 for no effect and ±100 for the full control effect; nearly all actives have a fitted effect of over 65% in size. In a few lines:
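Compounds are pinned in dose-response onto KB-8-5-11 cells (500 cells/well, colchicine-free medium) and left 72 h at 37 degree C. CellTiter-Glo luminescence then yields AC50 values.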

Assay [17] deals with Cytochrome P450 2D6 (Homo sapiens) (UniProt P10635). As to the kind of experiment: Cytochrome P450 family 2 subfamily D member 6 (CYP2D6) small molecule antagonists: luciferase biochemical (cell-free) qHTS assay (AID 1645840; active = well fitted curve in the direction sought with a large enough effect in the repeat runs; an effect the other way counts as inactive or inconclusive; note: % is set by controls: 0 for no effect and ±100 for the full control effect; nearly all actives have a fitted effect of over 55% in size). In short, it runs like this: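 P450-Glo CYP2D6 system: proluciferin substrate converted by enzyme to luciferin, read by luminescence proportional to activity. Enzyme-substrate mix with compound 10 min at room temperature, then NADPH regeneration 1 h before detection reagent.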
Chain of Cytochrome P450 2D6 (Homo sapiens) (P10635 whole entry, looked up): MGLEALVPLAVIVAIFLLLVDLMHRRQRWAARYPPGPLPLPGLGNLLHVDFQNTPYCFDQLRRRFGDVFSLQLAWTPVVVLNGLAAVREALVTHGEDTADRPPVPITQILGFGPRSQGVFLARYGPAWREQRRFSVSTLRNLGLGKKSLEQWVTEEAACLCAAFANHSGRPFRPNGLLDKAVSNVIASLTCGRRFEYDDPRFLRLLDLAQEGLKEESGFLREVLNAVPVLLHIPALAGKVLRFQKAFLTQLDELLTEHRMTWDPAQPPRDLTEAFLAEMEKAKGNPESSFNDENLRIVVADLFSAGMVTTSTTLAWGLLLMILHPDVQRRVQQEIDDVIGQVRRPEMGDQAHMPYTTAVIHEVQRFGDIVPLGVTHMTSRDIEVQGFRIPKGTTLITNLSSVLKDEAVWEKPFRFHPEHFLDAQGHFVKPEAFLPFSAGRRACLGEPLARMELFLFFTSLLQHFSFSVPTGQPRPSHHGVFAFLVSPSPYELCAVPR

Assay [18] deals with Cytochrome P450 2C9 (Homo sapiens) (UniProt P11712). As to the kind of experiment: Cytochrome P450 family 2 subfamily C member 9 (CYP2C9) small molecule antagonists: luciferase biochemical (cell-free) qHTS assay (AID 1645842; active = well fitted curve in the direction sought with a large enough effect in the repeat runs; an effect the other way counts as inactive or inconclusive; note: % is set by controls: 0 for no effect and ±100 for the full control effect; nearly all actives have a fitted effect of over 55% in size). In short, it runs like this: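 P450-Glo CYP2C9 system: proluciferin substrate with enzyme in mix containing 0.4% BSA, 10 min at room temperature, then NADPH regeneration solution added and incubated 1 h at 37C. Detection reagent stopped reaction; luminescence read after 20 min as RLU.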
Chain of Cytochrome P450 2C9 (Homo sapiens) (P11712 whole entry, looked up): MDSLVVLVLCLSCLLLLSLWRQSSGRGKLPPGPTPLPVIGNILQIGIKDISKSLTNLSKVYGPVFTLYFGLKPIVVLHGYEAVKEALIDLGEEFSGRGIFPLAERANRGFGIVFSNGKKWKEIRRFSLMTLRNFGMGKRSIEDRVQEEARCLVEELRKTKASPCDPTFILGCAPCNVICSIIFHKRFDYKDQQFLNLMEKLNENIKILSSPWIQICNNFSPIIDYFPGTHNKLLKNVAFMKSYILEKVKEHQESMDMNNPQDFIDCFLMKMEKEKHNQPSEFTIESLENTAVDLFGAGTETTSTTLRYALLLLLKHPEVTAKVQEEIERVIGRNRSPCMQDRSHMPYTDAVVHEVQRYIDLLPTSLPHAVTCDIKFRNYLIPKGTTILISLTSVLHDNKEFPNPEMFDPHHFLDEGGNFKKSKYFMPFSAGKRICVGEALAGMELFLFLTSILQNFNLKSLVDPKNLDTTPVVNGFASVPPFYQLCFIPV

In assay [19] the test system is KB-3-1. Kind of assay: Cytotoxic Profiling of Annotated Libraries Using Quantitative High-Throughput Screening (AID 1296008). Note: % is set by controls: 0 for no effect and ±100 for the full control effect; nearly all actives have a fitted effect of over 60% in size. Conditions: Five cell lines viability, CellTiter-Glo ATP luminescence, 48-72 h; max response: stronger effect = lower value. In a few lines:
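Cells exposed to compounds for 48 or 72 hr at 37 degrees Celsius. Viability read as ATP-coupled luminescence with CellTiter-Glo after 10 min at room temperature.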

Assay [20] in a line: Drug repurposing screens with cells derived from glioblastoma tumor samples (AID 1345199). Note: % is set by controls: 0 for no effect and ±100 for the full control effect; nearly all actives have a fitted effect of over 40% in size. Conditions: GBM patient neurospheres viability, ATP luminescence, 48 h; Potency: tumour line A; series mostly up to 45.9 µM. In a few lines:
(§2)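 Primary testing used CD133+ neurospheres from four GBM patients, seven concentrations, 48 h exposure and ATP-based viability; confirmation added three slower-growing patient lines.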

The subject of assay [21] is astro. Described as above. Particulars: viability, ATP luminescence, 48 h; series mostly up to 45.9 µM. In short, it runs like this:
as §2

Assay [22] deals with Nuclear receptor subfamily 1 group I member 2 (Rattus norvegicus) (UniProt Q9R1A7). Kind of assay: qHTS assay for small molecule activators of the rat pregnane X receptor (rPXR) signaling pathway (AID 651751; call rule not given here; note: 0% is about no effect). Conditions: rPXR reporter cells, luciferase (One-Glo), 24 h.
Chain of Nuclear receptor subfamily 1 group I member 2 (Rattus norvegicus) (Q9R1A7 whole entry, looked up): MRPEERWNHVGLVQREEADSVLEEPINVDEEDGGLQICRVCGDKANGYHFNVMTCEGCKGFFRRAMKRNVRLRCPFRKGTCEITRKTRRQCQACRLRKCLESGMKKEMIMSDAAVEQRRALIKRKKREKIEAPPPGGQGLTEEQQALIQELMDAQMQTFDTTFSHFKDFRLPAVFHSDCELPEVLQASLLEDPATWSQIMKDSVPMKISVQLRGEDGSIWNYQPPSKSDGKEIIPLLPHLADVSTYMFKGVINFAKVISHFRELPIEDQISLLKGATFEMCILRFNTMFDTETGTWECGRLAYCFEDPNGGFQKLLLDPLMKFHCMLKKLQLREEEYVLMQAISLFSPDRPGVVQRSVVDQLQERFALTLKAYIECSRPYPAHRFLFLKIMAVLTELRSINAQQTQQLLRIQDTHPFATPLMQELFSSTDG
Assay [23] is described as follows: qHTS assay for small molecule activators of the human pregnane X receptor (PXR) signaling pathway (AID 720659; call rule not given here; note: 0% is about no effect).

Values joined by “and” are separate entries in the source; they are usually repeats but may differ in a detail not shown here. Identical values can stand only once. Records with an inconclusive call do not appear. Active and inactive are the calls of the source. Unless noted, calls come from the whole dose curve; as a rule, active = well fitted curve in the direction sought with a large enough effect; inconclusive = small, poorly fitted or top-dose-only effect, or another doubt; inactive = no such curve, though single readings can be large; an effect the other way counts as inactive or inconclusive.

Chain of Retinoic acid receptor RXR-alpha (Homo sapiens) (P19793 whole entry, looked up): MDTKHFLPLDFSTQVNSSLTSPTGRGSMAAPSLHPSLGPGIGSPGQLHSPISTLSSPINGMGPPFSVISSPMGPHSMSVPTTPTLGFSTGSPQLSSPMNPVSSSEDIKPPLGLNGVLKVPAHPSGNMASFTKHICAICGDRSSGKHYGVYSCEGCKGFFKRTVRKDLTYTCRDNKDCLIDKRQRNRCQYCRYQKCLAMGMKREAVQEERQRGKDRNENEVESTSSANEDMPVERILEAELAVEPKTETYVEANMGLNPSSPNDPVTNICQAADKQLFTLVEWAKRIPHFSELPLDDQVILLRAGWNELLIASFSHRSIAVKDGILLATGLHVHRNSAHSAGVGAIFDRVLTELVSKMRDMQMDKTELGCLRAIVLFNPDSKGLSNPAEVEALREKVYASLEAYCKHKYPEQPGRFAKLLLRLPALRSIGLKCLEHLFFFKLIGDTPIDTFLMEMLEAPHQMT

For the molecule `CCOc1cc(C=O)ccc1O`, the Potency entry in [1], in assay [5], in [6], in [7], in assay [11] and in assay [16] was “inactive” each time. Besides, the Potency entry in assay [17], in assay [18], in assay [20] and in assay [21] was “inactive” throughout. Also, the max response in assay [2] was 0.367% and -12.6%; in assay [3], 1.38% (inactive) and 4.11% (inactive); in assay [10] it was -3.28% (inactive) and -2.59% (inactive); in assay [13], -3.19% (inactive); in assay [14], -8.41% (inactive) and -7.59% (inactive); in assay [19], -13% (inactive). The max response in assay [22] is -3.58% (inactive) and -0.453% (inactive). The activity change % (negative = inhibition) in assay [4] is 6.05% (inactive) and -14.6% (inactive). Further, the activation is -1.8% (inactive) in assay [8]; -0.0137% (inactive) and -0.605% (inactive) in assay [9]. Further, the result in assay [12], in [15] and in [23] was inactive.
